Structures can show the parent of a compound that is named as a salt. ± gives the standard deviation of the averaged measurements.

The subject of the assay is Toxoplasma gondii RH (in HFF). The assay can be described thus: parasite growth relative to the screen mean (all compounds = 100%); higher = less inhibition of parasite growth. Conditions: 5 µM; 72 h; oxygen 21 %. A digest of the protocol: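 Growth values are relative to the mean of the whole screen and averaged over duplicate screens, with all compounds together set to 100%. Parasites (RH β-Gal–GFP Toxoplasma, MOI 1:5) were added within 2 h of pinning compounds at 5 µM final onto confluent human foreskin fibroblasts and grown 72 h at 21% O2. Parasite number came from CPRG β-Gal readings against in-plate standard curves.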
Turning to `CC(C)(C)NCC(O)COc1cccc2[nH]c(C#N)cc12` (stereo not drawn) [Cyanopindolol hemifumarate], the parasite growth was 130 ± 6.7%.
On to `CCCOc1ccc2[nH]cc(C3=CCNCC3)c2n1`, for which the parasite growth was 140 ± 5.8%.
The same measure for `O=Cc1cn(Cc2ccc(Cl)cc2)c2ccccc12` [Oncrasin 1]: 113 ± 44%; for `Cc1nnc2ccc(-c3cccc(C(F)(F)F)c3)nn12`: 126 ± 14%.
As to `NC(C(=O)O)c1nn[nH]n1` (racemic) [(RS)-(Tetrazol-5-yl)glycine], the parasite growth was 146 ± 30%.
Turning to `NCC(O)c1ccc(O)cc1` (stereo not drawn) [Octopamine hydrochloride], the parasite growth amounted to 76.6 ± 12%.
In turn, `CC(=O)N1CC[N+](C)(C)CC1` [4-Acetyl-1,1-dimethylpiperazinium iodide] displayed a parasite growth of 130 ± 13%.
The molecule `N=C(N)NN` [Aminoguanidine hydrochloride] registered a parasite growth of 124 ± 28%.
The same measure for `O=C1NCN(c2ccccc2)C12CCN(CC1COc3ccccc3O1)CC2` (stereo not drawn) [Spiroxatrine]: 140.8 ± 0.7%; for `CN1[C@@H]2C[C@@H](OC(=O)[C@H](CO)c3ccccc3)C[C@H]1[C@@H]1O[C@@H]12` [Scopolamine hydrobromide]: 83.5 ± 48%; for `CC(N)Cc1c[nH]c2ccc(OCc3cccs3)cc12` (stereo not drawn) [BW 723C86 hydrochloride]: 133 ± 3.8%.
For `c1ccc(CCCCN2CCC(c3ccccc3)CC2)cc1` [4-PPBP maleate] the value was 82.8 ± 5.3%; for `O=C(O)/C=C/CO` [trans-4-Hydroxycrotonic acid], 108 ± 8.3%; for `c1ccc2nc(N3CCNCC3)ccc2c1` [Quipazine dimaleate], 115 ± 8.3%.
`O=C1/C(=C/c2ccccc2)C[C@@]2(O)[C@H]3Cc4ccc(O)c5c4[C@@]2(CCN3CC2CC2)[C@H]1O5` [BNTX maleate] returned a parasite growth of less than 0%.
`NC(N)=Nc1ccc2[nH]c3c(c2c1)C[C@@]1(O)[C@H]2Cc4ccc(O)c5c4[C@@]1(CCN2CC1CC1)[C@H]3O5` [GNTI dihydrochloride]: the parasite growth stood at 124 ± 2.5%.
Consider `CC[N+](CC)(CCCNC1=CC(=O)C(NCCC[N+](CC)(CC)Cc2ccccc2)=CC1=O)Cc1ccccc1` [Benzoquinonium dibromide], for which the parasite growth came out at 129 ± 29%.
As to `CN1C(=O)CCS(=O)(=O)C1c1ccc(Cl)cc1` (stereo not drawn) [Chlormezanone], the parasite growth stood at 145 ± 22%.
Take `CC(C)n1cnc2c(C(=O)N[C@H]3CN4CCC3CC4)cc(Cl)cc21`: the parasite growth was 71.5 ± 9.6%.
Molecule `c1ccc(CC(c2ccccc2)N2CCCCC2)cc1` (racemic) [(±)-1-(1,2-Diphenylethyl)piperidine maleate] displayed a parasite growth of 124 ± 20%.
The same measure for `O=C1CSC(c2ccccc2Cl)c2cc(Cl)ccc2N1` (stereo not drawn): 153 ± 4.7%.
In the case of `N#Cc1ccc(N2CCN(C(=O)COc3ccc4[nH]cc(CCN)c4c3)CC2)cc1` [Donitriptan hydrochloride], the parasite growth was determined as 78.6 ± 12%.
As for `O=C1Nc2ccccc2C2(CCN(CCc3ccc(C(F)(F)F)cc3)CC2)O1`, the parasite growth is 99.9 ± 20%.
On to `Nc1ccncc1` [4-Aminopyridine], for which the parasite growth is 157 ± 28%.
As to `CC(C)C[C@@H](N)C1(c2ccc(Cl)cc2)CCC1`, the parasite growth stood at 111.4 ± 0.42%.
The same measure for `CCNC(=O)[C@H]1O[C@@H](n2cnc3c(N)ncnc32)[C@H](O)[C@@H]1O`: 93 ± 12%; for `C=C(C)[C@H]1CN[C@H](C(=O)O)[C@H]1CC(=O)O` [Kainic acid]: 58.7 ± 12%; for `CN(C)CCN(C)CCc1ccc(Cl)c(Cl)c1` [BD 1047 dihydrobromide]: 89.4 ± 30%.
`COc1ccc(C(=O)N2CCCC2=O)cc1` [Aniracetam] came in with a parasite growth of 97.2 ± 53%.
As to `C=CCN1C[C@H](C)N([C@H](c2ccc(C(=O)N(CC)CC)cc2)c2cccc(OC)c2)C[C@H]1C`, the parasite growth was 42.5 ± 3.7%.
For `C=CCN1CC[C@]23c4c5ccc(O)c4O[C@H]2/C(=N/NC(=O)c2ccccc2)CC[C@@]3(O)[C@H]1C5` [Naloxone benzoylhydrazone], the parasite growth was 108 ± 34%.
The same measure for `CCC[C@@H]1CC2=CC(=O)CC[C@]2(C)[C@H]2CC[C@@]3(C)[C@@H](CC[C@@]3(O)CCC(=O)O)[C@H]12`: 75.2 ± 19%.
Molecule `c1ccc(C2CNCc3ccccc32)cc1` (stereo not drawn) [4-Phenyl-1,2,3,4-tetrahydroisoquinoline hydrochloride] gave a parasite growth of 98.2 ± 12%.
For the molecule `CC(C)(c1ccc(OCC2CO2)cc1)c1ccc(OCC2CO2)cc1` (stereo not drawn), the parasite growth came out at 157 ± 30%.
Molecule `CCCN(CCC)[C@@H]1CCc2c(OC)cccc2[C@@H]1C` [(+)-UH 232 maleate] had a parasite growth of 115 ± 20%.
Regarding `S=C(NC1CCCCC1)N1CCC(c2cnc[nH]2)CC1` [Thioperamide], the parasite growth was determined as 124 ± 20%.
`CC(C)(C)OC(=O)c1ncn2c1[C@@H]1CCCN1C(=O)c1c(Br)cccc1-2` [Bretazenil] showed a parasite growth of 87.1 ± 5.4%.
In turn, `O=[N+]([O-])c1cc(O)c(O)c([N+](=O)[O-])c1` gave a parasite growth of 80.4 ± 42%.

The record behind these values is the supplement of paper PMC4894684.
